Experiment [1] has as its system HIV-1 integrase (multimerization). In words: stimulation of HIV-1 integrase oligomerization – biochemical, TR-FRET, counter-screen for LEDGF/p75 integration inhibitor project (AID 1053131; in the data active = activation above about 8.9%). The following applies: TR-FRET HIV-1 integrase multimerization, at 7.7 µM, stronger effect = higher value. (TR-FRET usually uses a lanthanide donor and a delayed reading to cut background.)

The nature of experiment [2]: compounds disturbing TR-FRET signal readout – biochemical, HIV-1 IN multimerization, artefact control for LEDGF/p75-dependent integration inhibitor project, confirmation (AID 1053135;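 active = inhibition above the mean over all tested compounds plus 3 SD, which no compound reached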;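 note: 0% = integrase with antibodies and DMSO and 100% = antibodies without integrase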). The following applies: TR-FRET optical interference counterscreen, at 7.7 µM, stronger effect = higher value.
In experiment [3] the test system is HIV-1 integrase / human LEDGF/p75 complex. In words: blockers of LEDGF/p75-dependent integrase activity – biochemical, TR-FRET, confirmation (AID 1053136). The conditions noted are these: TR-FRET LEDGF/p75-dependent HIV-1 integration, at 3.7 µM, stronger effect = higher value.
The target in experiment [4] is Glutathione S-transferase omega-1 (Homo sapiens) (UniProt P78417). In words: recombinant GSTO1 blockers, retest – biochemical, fluorescence polarization, triplicate, counter-screen for RBBP9 inhibitor project, confirmation (AID 2176;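 active = inhibition above the primary screen's cutoff, its mean inhibition plus 3 SD, cut at about 35% in these data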;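 note: loss of polarization as inhibitors block binding of rhodamine sulfonate ester activity probe; 0% = GSTO1 with DMSO and 100% = wells lacking GSTO1 enzyme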). The conditions noted are these: recombinant GSTO1, probe fluorescence polarization; at 5.96 µM; stronger effect = higher value. Background: Polarisation of emitted light reports the rotation of a fluorescent probe.
Chain of Glutathione S-transferase omega-1 (Homo sapiens) (P78417 whole entry, looked up): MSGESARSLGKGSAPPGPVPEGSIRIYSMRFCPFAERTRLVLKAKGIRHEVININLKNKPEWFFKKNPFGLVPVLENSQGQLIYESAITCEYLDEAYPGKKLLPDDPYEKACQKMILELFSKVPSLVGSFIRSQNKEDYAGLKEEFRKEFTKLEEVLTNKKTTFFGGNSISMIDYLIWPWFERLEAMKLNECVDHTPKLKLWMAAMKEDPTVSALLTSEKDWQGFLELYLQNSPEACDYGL

Experiment [5] has as its system TLR4-MyD88 interaction (human), BLA complementation. Kind of experiment: disruptors of TLR4 binding to MyD88 – cell-based, HeLa CL3-4, BLA complementation, FRET ratio, confirmation (AID 941;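 active = mean inhibition across three repeat runs above about 25% carried over from the earlier screen, limit read from the data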;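 note: plate controls were DMSO only for no effect and clavulanic acid blocking BLA at full dose for full effect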). The conditions noted are these: CCF4 FRET ratio, at 8.4 µM, stronger effect = higher value.
Experiment [6] is described as follows: BLA reporter interference in HeLa cells – cell-based, full-length BLA, CCF4 FRET ratio, artefact control for TLR4-MyD88 binding inhibitor project, confirmation (AID 1237;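 active = mean inhibition over three repeats above about 26% taken from the earlier screen, limit read from the data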;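 note: HeLa cells stably expressing beta-lactamase reporter as counterscreen for TLR4-MyD88 inhibitors; 0% = DMSO and 100% = clavulanic acid full inhibition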). The following applies: at 8.4 µM, stronger effect = higher value.
Experiment [7] deals with Insulin-degrading enzyme (Homo sapiens) (UniProt P14735). Kind of experiment: cellular IDE Abeta-cleavage inhibition – fluorescence polarization, HEK cells, FAbetaB substrate, confirmation (AID 435028;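 active = mean inhibition across triplicate wells above the cutoff set by the earlier primary insulin-degrading enzyme screen, cut at about 16% in these data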;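 note: 0% = DMSO wells and 100% = 60 µM reference IDE inhibitor Ii1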). The following applies: at 5.59 µM, stronger effect = higher value.
Chain of Insulin-degrading enzyme (Homo sapiens) (P14735 whole entry, looked up): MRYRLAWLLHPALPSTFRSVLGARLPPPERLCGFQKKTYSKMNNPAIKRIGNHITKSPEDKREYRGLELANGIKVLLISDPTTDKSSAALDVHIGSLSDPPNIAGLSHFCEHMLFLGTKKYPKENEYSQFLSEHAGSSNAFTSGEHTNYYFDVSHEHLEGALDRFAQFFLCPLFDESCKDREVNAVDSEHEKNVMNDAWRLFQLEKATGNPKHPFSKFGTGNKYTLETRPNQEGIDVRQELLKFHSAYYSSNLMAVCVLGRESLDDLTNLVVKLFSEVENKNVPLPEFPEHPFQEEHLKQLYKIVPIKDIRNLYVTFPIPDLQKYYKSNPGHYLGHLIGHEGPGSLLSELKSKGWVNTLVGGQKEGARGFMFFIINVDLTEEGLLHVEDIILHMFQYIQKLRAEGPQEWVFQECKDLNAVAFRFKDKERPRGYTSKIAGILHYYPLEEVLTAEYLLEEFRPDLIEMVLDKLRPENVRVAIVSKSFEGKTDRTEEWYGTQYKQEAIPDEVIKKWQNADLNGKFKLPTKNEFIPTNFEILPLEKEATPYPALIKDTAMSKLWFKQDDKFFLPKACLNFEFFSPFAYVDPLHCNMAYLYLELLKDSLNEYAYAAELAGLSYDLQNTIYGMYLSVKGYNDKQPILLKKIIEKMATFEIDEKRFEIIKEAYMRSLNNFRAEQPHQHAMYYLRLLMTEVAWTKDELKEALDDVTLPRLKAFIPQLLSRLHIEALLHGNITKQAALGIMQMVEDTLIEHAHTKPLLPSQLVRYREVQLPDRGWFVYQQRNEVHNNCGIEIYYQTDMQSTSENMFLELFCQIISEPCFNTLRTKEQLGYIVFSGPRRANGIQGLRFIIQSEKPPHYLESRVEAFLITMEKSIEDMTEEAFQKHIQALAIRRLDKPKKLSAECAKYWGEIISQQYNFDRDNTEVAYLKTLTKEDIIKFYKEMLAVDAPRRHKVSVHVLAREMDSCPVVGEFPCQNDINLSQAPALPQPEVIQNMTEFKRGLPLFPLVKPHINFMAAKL
Experiment [8] can be described thus: HEK cell viability loss – luminescence, cytotoxicity control for IDE inhibitor project (AID 449730; in the data active = inhibition above about 22%;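 note: 0% = vehicle wells and 100% = reference cytotoxic drug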). The conditions noted are these: HEK293 cytotoxicity, ATP luminescence; at 5.59 µM; stronger effect = higher value.
Experiment [9] in a line: BSA probe fluorescence interference – biochemical, TAMRA-labeled BSA, counter-screen for TCR-CD3 interaction inhibitor project (AID 652035; in the data active = inhibition above about 23%;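 note: 0% = buffer low control and 100% = reference high control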). The conditions noted are these: TAMRA-labeled BSA probe fluorescence counterscreen; at 9.4 µM; stronger effect = higher value. Background: A counterscreen serves to expose hits that act by an unwanted route or on another target.
Experiment [10] has as its system T-cell receptor (TCR)-CD3 interaction, human. Kind of experiment: blockers of TCR binding to CD3 – biochemical, fluorescence, TAMRA-labeled TCR probe, confirmation (AID 652036; in the data active = inhibition above about 19%). The conditions noted are these: TAMRA-labeled TCR probe fluorescence binding assay; at 9.4 µM; stronger effect = higher value.
Experiment [11] is described as follows: potentiators of IFN-gamma STAT1 reporter activity – cell-based, HTS, luciferase reporter, confirmation (AID 1262;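 active = activation above a set limit carried over from the earlier primary STAT1 screen, cut at about 140% in these data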;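 note: simple ratio to median IFN-gamma plus DMSO wells so 0% means no light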). The conditions noted are these: NIH 3T3 STAT1-luciferase reporter, IFN-gamma potentiation, luminescence; at 5.7 µM; stronger effect = higher value; 100% = IFN-gamma EC80 alone, no compound.
Experiment [12] can be described thus: blockers of IL-6 STAT3 signaling – U3A cells, luciferase, luminescence, confirmation (AID 1265;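 active = inhibition above the hit cutoff computed for the primary STAT3 screen, cut at about 44% in these data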;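 note: 0% = IL-6 plus DMSO and 100% = IL-6 plus nifuroxazide control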). The conditions noted are these: IL-6 STAT3 luciferase reporter, at 5.7 µM, stronger effect = higher value, cell line lacks STAT1.
Experiment [13] in a line: enhancement of NF-kB transcriptional signalling – cell-based, HEK293T, luciferase luminescence, TNF-alpha, counter-screen for STAT1 activator project (AID 1306;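 active = activation above the mean of solvent-only control wells plus 3 SD, set per campaign, cut at about 130% in these data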;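 note: TNF-alpha given at a submaximal dose yielding about 80% of full reporter signal; values are well signal over median control so 100% means no change and 0% no light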). The following applies: HEK293T NF-kB luciferase reporter, TNF-alpha stimulated, at 5.7 µM, stronger effect = higher value, 100% = TNF-alpha with vehicle only.
Experiment [14] is described as follows: inhibition of TNF-alpha-driven NF-kB transcription – cell-based, HEK293T, luciferase, TNF-alpha stimulus, counter-screen for STAT3 inhibitor project, confirmation (AID 1308;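 active = inhibition above the mean of solvent-only control wells plus 3 SD, cutoff set per campaign, cut at about 13% in these data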;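 note: 0% = TNF-alpha with DMSO and 100% = TNF-alpha with MG high control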). The following applies: HEK293T NF-kB luciferase reporter, TNF-alpha induced; at 5.7 µM; stronger effect = higher value.
The target of experiment [15] is Signal transducer and activator of transcription 3 (Homo sapiens) (UniProt P40763). Kind of experiment: enhancers of IL-6 STAT3 transcription – U3A cells, luciferase, luminescence, counter-screen for STAT1 activator project, confirmation (AID 1316;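 active = activation above the solvent-only control well mean plus 3 SD, set per plate batch, cut at about 110% in these data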;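 note: 0% = no luminescence and 100% = median IL-6 plus DMSO wells; higher means more STAT3 reporter activation so hits are non-selective activators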). The conditions noted are these: U3A cells STAT3-luciferase reporter, IL-6, luminescence; at 5.7 µM; stronger effect = higher value; 100 = IL-6 alone, no compound effect; cells lack STAT1.

Experiment [16] in a line: inhibition of STAT1-driven transcription – cell-based, NIH 3T3, luciferase luminescence, IFN-gamma, counter-screen for STAT3 inhibitor project, confirmation (AID 1317;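 active = inhibition above the mean plus 3 SD of solvent-only control wells, limit set per screening run, cut at about 16% in these data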;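 note: 0% = DMSO with IFN-gamma and 100% = nifuroxazide control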). The conditions noted are these: NIH 3T3 STAT1-luciferase reporter, IFN-gamma induced, at 5.7 µM, stronger effect = higher value.
Experiment [17] has as its target Peroxisome proliferator-activated receptor gamma (Homo sapiens) (UniProt P37231). In words: retested PPARg-SRC-2 recruitment enhancers – biochemical, HTS, confirmation (AID 1297; in the data active = activation above about 22%;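 note: 0% = vehicle alone and 100% = reference agonist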). The conditions noted are these: biochemical SRC-2 recruitment by PPARgamma; at 8 µM; stronger effect = higher value.
Experiment [18] shares this target. Kind of experiment: retest of SRC-1 recruitment enhancers for PPARgamma – biochemical, confirmation (AID 1300; in the data active = activation above about 20%;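 note: 0% = vehicle wells and 100% = reference agonist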). The following applies: PPARgamma–SRC-1 coactivator recruitment biochemical assay; at 8 µM; stronger effect = higher value.
For experiment [19], the target named is Peroxisome proliferator-activated receptor gamma (Homo sapiens) + Nuclear receptor coactivator 3 (Homo sapiens) (UniProt P37231+Q9Y6Q9). Kind of experiment: agonists promoting SRC-3 binding to PPARgamma – biochemical, confirmation (AID 1301; in the data active = activation above about 24%;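 note: 0% = vehicle wells and 100% = reference agonist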). The conditions noted are these: biochemical PPARgamma-SRC-3 coactivator recruitment, agonist mode; at 8 µM; stronger effect = higher value.
Chain of Peroxisome proliferator-activated receptor gamma (Homo sapiens) + Nuclear receptor coactivator 3 (Homo sapiens) (P37231 whole entry, looked up): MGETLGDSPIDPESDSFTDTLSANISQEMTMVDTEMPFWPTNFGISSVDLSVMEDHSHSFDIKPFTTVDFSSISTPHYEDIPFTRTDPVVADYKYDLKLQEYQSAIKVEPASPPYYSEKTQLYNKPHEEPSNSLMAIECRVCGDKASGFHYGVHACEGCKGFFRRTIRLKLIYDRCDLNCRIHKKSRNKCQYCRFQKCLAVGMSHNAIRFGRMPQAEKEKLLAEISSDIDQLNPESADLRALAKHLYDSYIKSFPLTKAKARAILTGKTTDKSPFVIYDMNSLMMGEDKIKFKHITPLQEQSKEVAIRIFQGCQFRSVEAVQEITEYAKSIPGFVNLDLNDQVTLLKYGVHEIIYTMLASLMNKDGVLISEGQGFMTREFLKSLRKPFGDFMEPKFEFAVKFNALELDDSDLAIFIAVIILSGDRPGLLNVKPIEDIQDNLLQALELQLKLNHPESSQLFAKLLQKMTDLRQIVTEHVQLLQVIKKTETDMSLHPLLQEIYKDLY
Chain of Peroxisome proliferator-activated receptor gamma (Homo sapiens) + Nuclear receptor coactivator 3 (Homo sapiens) (Q9Y6Q9 whole entry, looked up): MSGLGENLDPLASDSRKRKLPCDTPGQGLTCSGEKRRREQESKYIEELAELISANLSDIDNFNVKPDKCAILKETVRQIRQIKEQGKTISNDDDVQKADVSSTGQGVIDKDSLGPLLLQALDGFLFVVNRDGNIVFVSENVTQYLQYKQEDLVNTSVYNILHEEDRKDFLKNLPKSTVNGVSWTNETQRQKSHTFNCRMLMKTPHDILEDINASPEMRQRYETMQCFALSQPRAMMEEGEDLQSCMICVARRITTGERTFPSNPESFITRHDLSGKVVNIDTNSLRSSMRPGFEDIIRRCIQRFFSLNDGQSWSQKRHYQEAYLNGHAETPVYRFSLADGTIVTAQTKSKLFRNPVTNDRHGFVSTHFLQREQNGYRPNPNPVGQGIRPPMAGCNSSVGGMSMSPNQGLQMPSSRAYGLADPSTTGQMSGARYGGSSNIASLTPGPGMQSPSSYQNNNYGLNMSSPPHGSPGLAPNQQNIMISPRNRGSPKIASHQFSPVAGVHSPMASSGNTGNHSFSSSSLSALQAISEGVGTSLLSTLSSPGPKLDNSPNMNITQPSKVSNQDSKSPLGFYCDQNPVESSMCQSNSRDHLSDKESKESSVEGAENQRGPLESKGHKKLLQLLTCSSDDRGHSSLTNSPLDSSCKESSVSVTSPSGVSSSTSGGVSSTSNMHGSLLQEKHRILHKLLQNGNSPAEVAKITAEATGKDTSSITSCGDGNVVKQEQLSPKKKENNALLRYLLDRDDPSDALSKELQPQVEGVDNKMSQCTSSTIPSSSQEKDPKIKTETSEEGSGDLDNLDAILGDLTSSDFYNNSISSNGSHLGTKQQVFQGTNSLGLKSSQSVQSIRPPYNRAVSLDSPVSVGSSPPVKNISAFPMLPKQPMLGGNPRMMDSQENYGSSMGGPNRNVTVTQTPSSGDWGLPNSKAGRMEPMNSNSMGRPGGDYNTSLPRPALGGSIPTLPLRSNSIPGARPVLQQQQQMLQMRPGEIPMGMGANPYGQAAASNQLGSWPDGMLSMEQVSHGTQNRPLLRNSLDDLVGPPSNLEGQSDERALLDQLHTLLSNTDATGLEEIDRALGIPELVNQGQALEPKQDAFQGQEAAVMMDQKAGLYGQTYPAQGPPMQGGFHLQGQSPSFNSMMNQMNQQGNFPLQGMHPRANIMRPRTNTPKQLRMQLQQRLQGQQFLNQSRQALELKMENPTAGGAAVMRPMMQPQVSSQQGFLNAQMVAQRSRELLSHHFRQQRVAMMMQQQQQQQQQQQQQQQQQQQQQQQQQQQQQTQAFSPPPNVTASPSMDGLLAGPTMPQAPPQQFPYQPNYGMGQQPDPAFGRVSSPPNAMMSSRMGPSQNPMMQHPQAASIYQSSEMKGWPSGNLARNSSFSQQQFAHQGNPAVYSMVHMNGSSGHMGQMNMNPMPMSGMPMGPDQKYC

Experiment [20] addresses Receptor-interacting serine/threonine-protein kinase 2 (Homo sapiens) (UniProt O43353). Kind of experiment: inhibitors of RIPK2 association with NOD2 – fluorescence, CHO cells, BLA complementation, triplicate, confirmation (AID 624370;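 active = mean inhibition across replicates above a set limit taken from the earlier primary screen, cut at about 21% in these data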;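 note: 0% = DMSO-only wells and the high end = clavulanate BLA-blocked wells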). The following applies: CCF4 FRET, at 4.98 µM, stronger effect = higher value.
A short description of experiment [21]: BLA reporter readout interference – cell-based, CHO-K1 CMV-bla, CCF4 FRET, fluorescence, artefact control for NOD2-RIPK2 interaction inhibitor project, confirmation (AID 624371;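 active = mean inhibition above the low-control mean inhibition plus three low-control SD, cut at about 11% in these data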;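 note: 0% = DMSO only wells and 100% = clavulanate high control wells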). The conditions noted are these: CCF4 FRET ratio, counterscreen, at 4.98 µM, stronger effect = higher value.

The other results are listed elsewhere or left out. A number with no mark means an inactive call. The source made the active and inactive calls. Cut-off read from the data, not from the text of the source, unless noted: active = inhibition above about 14%; inactive = the rest.

Chain of Peroxisome proliferator-activated receptor gamma (Homo sapiens) (P37231 whole entry, looked up): as the sequence (P37231 whole entry, looked up) above
Chain of Receptor-interacting serine/threonine-protein kinase 2 (Homo sapiens) (O43353 whole entry, looked up): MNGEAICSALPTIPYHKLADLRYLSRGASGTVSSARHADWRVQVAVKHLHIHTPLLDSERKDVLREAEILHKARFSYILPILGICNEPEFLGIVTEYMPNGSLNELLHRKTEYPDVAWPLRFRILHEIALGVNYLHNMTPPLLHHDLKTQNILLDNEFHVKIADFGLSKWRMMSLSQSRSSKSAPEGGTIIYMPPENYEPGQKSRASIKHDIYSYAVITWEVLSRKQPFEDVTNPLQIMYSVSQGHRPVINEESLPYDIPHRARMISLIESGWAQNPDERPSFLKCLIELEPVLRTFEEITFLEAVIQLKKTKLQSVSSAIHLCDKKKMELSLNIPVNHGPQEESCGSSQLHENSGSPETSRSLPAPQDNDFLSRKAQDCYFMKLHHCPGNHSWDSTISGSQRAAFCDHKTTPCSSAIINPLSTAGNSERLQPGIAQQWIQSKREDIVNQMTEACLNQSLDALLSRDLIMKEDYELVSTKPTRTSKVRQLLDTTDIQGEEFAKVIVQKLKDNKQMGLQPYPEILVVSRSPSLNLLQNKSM

Turning to `NC1=NN(c2cccc(C(=O)O)c2)C(=O)C1`, in [1], the activation is 12.3% (active). In addition, the inhibition – broadly, the change of the read-out against control, counted positive when it falls – in [2] was -62%; in [3], -2.77%.
In the same order, the values of `CC(=O)c1nc2ccccc2n1Cc1ccccc1` are -0.46%, 2.34% and -4.4%.
As for `CCOC(=O)/C(C#N)=C\c1c(C)cc(C)c(COC(C)=O)c1C`, in experiment [1], the activation is 0.2%. Moreover, the inhibition is -1.03% in [2] and 3.21% in experiment [3].
Take `Cc1ccc(C(=O)OC(C)CN2CCOCC2)cc1` (configuration not stated): the activation in [1] was 0.25%. In addition, the inhibition in [2] is -1.23%; in experiment [3] it was -2.32%.
With `CCOC(=O)c1c(C)oc2cc(Sc3ccccc3)c(O)c(O)c12`, the inhibition in experiment [4] was 5.29%; in experiment [2], -2.84%; in experiment [3] it was -5.02%. Also, the activation in experiment [1] is 0.78%.
In the case of `C[n+]1ccc(/C=C/c2c[nH]c3ccccc23)cc1`, the inhibition was 26.1% (active) in experiment [5], 42.1% (active) in [6], 42.6% (active) in experiment [7] and 13.1% in [8].
Turning to `Cc1ccccc1NCC(=O)N/N=C\c1ccc([N+](=O)[O-])s1`, the inhibition is 1.19% in experiment [9], 7.69% in experiment [10], 1.03% in [2] and -2.15% in experiment [3]. In experiment [1], the activation is -0.2%.
Consider `Cc1ccc2cc3cc(C(=O)N4CCCCCC4)oc3nc2c1`, for which the activation (% of control) was 224% (active) in [11], 120% in experiment [13] and 137% (active) in experiment [15]. In addition, the inhibition in experiment [12] is 7.37%; in experiment [14], -42%; in experiment [16] it was -140%.
Regarding `CCN(CC)c1ccc2oc(=O)c(C)nc2c1`, the figures for the inhibition in experiment [5] and in [6] were 4.42% and 4.01%, respectively. The results for the activation in experiment [17], in experiment [18] and in experiment [19] were 7.05%, 6.29% and 3.97%, respectively.
In the case of `O=C(/C=C/c1ccc(N2CCOCC2)cc1)c1ccccc1`, the inhibition in experiment [5] was 21.1%; in [6], 45.8% (active); in [7], 14.1%; in [8] it was 15.4%; in [20], 29% (active); in experiment [21], 31.2% (active).

These data come from PubChem BioAssay.
